# LANA DNA inh = inhibitors of KSHV C-LANA binding to DNA, primary screen, biochemical, fluorescence polarization, FAM-LBS DNA, MBP-C-LANA, single point; 340,000 compounds, 0.078% hits; inhibition, % at 9 µM; Kaposi's sarcoma herpesvirus LANA C-terminal domain (residues 932-1162) DNA binding;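 active = highest replicate inhibition at or above 60% at 9 µM, even if other replicates fall short; inactive = all replicates below 60% inhibition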;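 note: 0% = neutral control wells and 100% = 4 µM acridine orange control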
# Keap1-Nrf2 PPI = Keap1-Nrf2 protein-protein interaction inhibitors, primary screen, biochemical, fluorescence polarization, single point | AID 504523, 2011 | 340,000 compounds, 0.15% hits | inhibition, % at 9.4 µM | Keap1 Kelch-Nrf2 peptide fluorescence polarization, 1536-well; in the data active = inhibition above about 12%;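 note: human Keap1 Kelch domain with fluorescein labeled Nrf2 9mer peptide probe; 0% = neutral control wells and 100% = peptide positive control; higher means more block of Keap1 binding to Nrf2 peptide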
# Target sequence (Q14145 whole entry, looked up, the tested form may be a part): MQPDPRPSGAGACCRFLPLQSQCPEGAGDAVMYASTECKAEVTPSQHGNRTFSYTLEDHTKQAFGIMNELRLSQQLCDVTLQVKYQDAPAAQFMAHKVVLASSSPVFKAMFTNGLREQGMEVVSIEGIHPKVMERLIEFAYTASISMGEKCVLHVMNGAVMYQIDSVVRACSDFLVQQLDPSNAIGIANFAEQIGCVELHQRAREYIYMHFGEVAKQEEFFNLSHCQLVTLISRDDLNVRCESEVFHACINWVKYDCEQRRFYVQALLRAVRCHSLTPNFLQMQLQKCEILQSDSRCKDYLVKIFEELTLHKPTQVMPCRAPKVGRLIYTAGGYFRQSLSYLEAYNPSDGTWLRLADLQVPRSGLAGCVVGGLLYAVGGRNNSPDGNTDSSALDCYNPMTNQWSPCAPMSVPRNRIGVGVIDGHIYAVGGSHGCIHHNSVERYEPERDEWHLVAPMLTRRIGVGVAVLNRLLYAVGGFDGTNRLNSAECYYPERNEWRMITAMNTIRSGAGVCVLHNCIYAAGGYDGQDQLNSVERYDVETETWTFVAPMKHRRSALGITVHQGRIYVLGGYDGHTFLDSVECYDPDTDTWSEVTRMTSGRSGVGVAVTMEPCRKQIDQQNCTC
# RTF Ca sens act = cardiac RTF calcium sensitivity activators, primary screen, biochemical, IANBD-TnC fluorescence, EC20 calcium; Troponin I, cardiac muscle (Homo sapiens) + Troponin T, cardiac muscle (Homo sapiens) + …; IANBD-labeled TnC RTF fluorescence at EC20 calcium; 0% EC20 calcium, 100% full calcium; activation, % at 7.2 µM; 340,000 compounds, 0.24% hits;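 active = activation above the mean over all tested compounds plus 3 SD, cut at about 30% in these data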;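 note: rise in fluorescence read as greater calcium sensitivity of cardiac thin filaments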
# Cardiac RTF inh = cardiac RTF calcium sensitivity inhibitors, primary screen, biochemical, IANBD-TnC fluorescence, EC70 calcium; Troponin I, cardiac muscle (Homo sapiens) + Troponin T, cardiac muscle (Homo sapiens) + …; IANBD-labeled cardiac RTF, Ca2+ fluorescence; inhibition, % at 7.15 µM; 340,000 compounds, 0.12% hits;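 active = inhibition above the mean inhibition of all tested compounds plus 3 SD, cut at about 17% in these data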;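 note: assay run at fixed EC70 calcium of 1.6 mM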
# E coli Lon inh = inhibitors of E. coli Lon protease, primary screen, biochemical, fluorescence polarization | P0A9M0 | purified E. coli Lon protease | inhibition, % at 7.94 µM | 360,000 compounds, 0.42% hits | AID 602123, 2011; in the data active = inhibition above about 13%, passing the limit was not always enough;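 note: 0% = enzyme with probe and DMSO and 100% = no enzyme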
# RTF Ca inh conf = cardiac RTF calcium sensitivity inhibitors, confirmation, biochemical, fluorescence readout. shares compounds with Cardiac RTF inh. inhibition, % at 7.15 µM. reconstituted cardiac thin filaments. AID 504635, 2011. 360 compounds, 8% hits; in the data active = inhibition above about 18%
# Keap1 Kelch bind = Keap1 Kelch domain binders by thermal stabilisation, dose response, biophysical, thermal shift, RT-PCR instrument, cherry-pick; shares compounds with Keap1-Nrf2 PPI; delta Tm; stronger effect = higher value; max delta Tm, degrees C; 400 compounds, 8% hits; AID 651823, 2012; in the data active = max delta Tm above about 0.48 degrees C
# Sypro dye melt = Sypro Orange dye melt without protein, dose response, artefact control for Keap1-Nrf2 interaction inhibitor project, biochemical, thermal shift counterscreen, cherry-pick | shares compounds with Keap1-Nrf2 PPI | Sypro Orange dye-only thermal melt, no protein, delta Tm; top dose 26 µM | delta Tm, degrees C (concentration not given with the values) | 140 tested, under 10 active | AID 651858, 2012;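 active = at highest dose tested, delta Tm positive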
# E coli Lon conf = E. coli Lon protease inhibitor retest, confirmation, biochemical, fluorescence polarization. purified E. coli Lon. 1,400 compounds, 31% hits. shares compounds with E coli Lon inh. inhibition, % at 7.94 µM. AID 602230, 2012; in the data active = inhibition above about 16%;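 note: 0% = enzyme with probe and DMSO and 100% = no enzyme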
# * hit, by the source's call; i = inactive; · = no result shown; + = active, no number; ! = not active in a repeat. Rows were chosen to be rich in hits. Some 0.82% of all compounds tested hit in one or more screens of this group.
SMILES,LANA DNA inh,Keap1-Nrf2 PPI,RTF Ca sens act,Cardiac RTF inh,E coli Lon inh,others
NCCc1cc(O)c(O)cc1O,2,1,-9,26*!,2,RTF Ca inh conf=3
Cc1nc2cc(F)ccc2n1C1CCN(Cc2nnnn2CCc2ccccc2)CC1,0,1,3,18*,-3,RTF Ca inh conf=-3
CCn1cc(C=C2C(=O)NC(=O)NC2=O)c2ccccc21,29,21*,1,-4,-25,Keap1 Kelch bind=-0.08
CCOC(=O)c1sc(/N=C/c2c(O)n(-c3ccccc3)c(=O)[nH]c2=O)c(C#N)c1C,-1,-21,7,3,-46,
c1ccc(CN2COC3CCCCCC32)cc1 (centres undefined),·,·,·,·,-16,
NC(=O)c1ccc(OCCC(O)N2CC=C(c3ccc(F)cc3)CC2)cc1 (centres undefined),-1,0,-2,95*,3,RTF Ca inh conf=-4
Cc1cc(C)c(S(=O)(=O)N2Cc3ccccc3-n3nncc3C2)c(C)c1,·,·,·,·,-2,
COc1cccc(N2C(=O)/C(=C/c3ccc(C)o3)C(=O)NC2=S)c1,1,-13,2,-8,-59,
O=c1[nH]c(=O)n(C2CCCCC2)c(O)c1/C=C/C=Nc1ccccc1,-3,-109,55*,-83,-448,
O=C1C2CC(CN3CCCCC23)C2CCCCN12 (centres undefined),·,·,·,·,-2,
O=C1c2ccccc2-n2nnc(-c3ccccc3)c2C2c3cc(Br)ccc3CCN12 (centres undefined),·,·,·,·,-14,
COC(=O)[C@@]1(Sc2ccc(C)cc2)CC(=O)N(P(=O)(OC)OC)[C@@H]1c1ccccc1,·,·,·,·,-3,
CN1C(=O)C(=Cc2ccc(N3CCCCC3)o2)C(=O)N(C)C1=S,-1,-5,14,-7,-213,
CCCCCCCCC(=O)NCc1ccc(O)c(OC)c1,1,-1,3,19*,-2,RTF Ca inh conf=-3
O=C1NC(=S)N(c2ccccc2)C(=O)/C1=C/c1ccco1,88*,0,-6,-3,-64,
COCCNC(=O)Cn1cc(/C=C2\C(=O)NC(=O)N(c3cccc(C)c3C)C2=O)c2ccccc21,53,20*,3,-10,-128,Keap1 Kelch bind=-0.22;Sypro dye melt=-30
C[C@H]1COc2cc(N3CCN(C)CC3)ccc2S(=O)(=O)N1,·,·,·,·,-3,
CC1=NCCc2c1[nH]c1cc(O)ccc21,168*,102*,334*,-432,+,Keap1 Kelch bind=-0.16;Sypro dye melt=-36;E coli Lon conf=+
COc1ccc(-n2c(CNCCc3ccc(C)cc3)nc3ccccc3c2=O)cc1,18,36*,1,-3,-5,Keap1 Kelch bind=-0.19;Sypro dye melt=-28
CCCNS(=O)(=O)c1ccc(OCC(=O)N2CCN(Cc3ccc4c(c3)OCO4)CC2)cc1,-1,-3,3,18*,-4,RTF Ca inh conf=-3
N#Cc1ccc(Cn2cc(C=O)c3ccccc32)cc1,-3,-1,0,-4,-4,
CCOC(=O)[C@]12Cc3cc(C)ccc3[C@H]1N(C(C)C)C(=O)c1ccccc12,·,·,·,·,-4,
C[CH2][Hg][S]c1ccccc1C(=O)O,0,i,i,+,0,RTF Ca inh conf=i
O=C1CC2OCC=C3CN4CCC56c7ccccc7N1C5C2C3CC46O (centres undefined),·,·,·,·,1,
O=C1C=CC(=O)C2C1C1(Cl)C(Cl)=C(Cl)C2(Cl)C1(Cl)Cl (centres undefined),4,4,4,-9,-4,
SMILES,LANA DNA inh,Keap1-Nrf2 PPI,RTF Ca sens act,Cardiac RTF inh,E coli Lon inh,others
CCOC(=O)[C@]12Cc3cc(C)ccc3[C@H]1N(C1CCCCC1)C(=O)c1cc(OC)ccc12,·,·,·,·,5,
Cc1nc2cc([N+](=O)[O-])ccc2c(=O)n1-c1ccc(Br)cc1,2,-2,-4,-5,-4,
CCOC(=O)c1c(/N=C/c2c(O)n(-c3cccc(C)c3)c(=O)[nH]c2=O)sc2c1CCCC2,9,72*,-3,-2,-19,Keap1 Kelch bind=-0.08
Cc1cccc(C)c1-n1nnnc1C(c1cccs1)N1CCC2(CC1)C(=O)NCN2c1ccccc1 (centres undefined),·,·,·,·,-11,
CC[C@H](C)/C=C(C)/C=C/C1=CC2=C(Cl)C(=O)[C@](C)(OC(C)=O)C(=O)C2=CO1,23,-9,-35,39*,12,RTF Ca inh conf=21*
Cc1nc2cc([N+](=O)[O-])ccc2c(=O)n1-c1ccccc1[N+](=O)[O-],0,2,-1,1,15*,E coli Lon conf=-6
O=C(O)c1cccc2c1NC(C(=O)O)C1CC(Sc3ccccc3[N+](=O)[O-])C(Cl)C21 (centres undefined),132*,31*,-37,56*,15,Keap1 Kelch bind=1*
CCN(CC)c1ccc(/C=C2\C(=O)NC(=S)N(C)C2=O)o1,-5,-19,53*,-78,i,
Cc1cc(C)cc(N2C(=O)/C(=C\c3ccc(N4CCN(C)CC4)o3)C(=O)NC2=S)c1,·,·,·,·,-109,
CCOC(=O)[C@]12Cc3ccccc3[C@H]1N(CCC(=O)OC)C(=O)c1ccccc12,·,·,·,·,4,
COc1ccc(-n2nnnc2C(CCSC)N2CCC(n3c(=O)[nH]c4ccccc43)CC2)cc1 (centres undefined),·,·,·,·,0,
CC1=C[C@@H]2c3cccc4[nH]cc(c34)C[C@H]2N(C)C1,17,14*,36*,-40,116*,Keap1 Kelch bind=0;E coli Lon conf=67*
CCn1c(O)c(C=Nc2ccc(N3CCOCC3)cc2)c(=O)n(CC)c1=S,5,-6,130*,-12,-32,
Clc1cccc(N2Cc3ccccc3-n3nncc3C2)c1,·,·,·,·,0,
CCCc1nc2ccccc2c(=O)n1-c1ccc(OC)cc1,0,0,10,-5,3,

# Screening data deposited in PubChem by several laboratories.
